Records with an inconclusive call do not appear. A call without a number means that no potency is given here. The source made the active and inactive calls. Calls follow the shape of the dose curve; as a rule, active = well fitted cell-killing curve with a large enough effect; inconclusive = small, poorly fitted or top-dose-only effect, or effect the other way; inactive = no such curve, though single readings can be large or run the other way.

Among the data in PubChem BioAssay (NCATS) are Potency values, retold here.
Potency is read from the fitted curve at half-maximal effect.

A short description of the assay: Quantitative High-Throughput drug screen in 47 multiple myeloma cell lines against the NCATS MIPE library collection: KMS27_JCRB cell viability assay (AID 1918970). Also: nearly all actives have a fitted effect of over 30% in size. The following applies: KMS27 myeloma cells, CellTiter-Glo ATP viability, 48 h; series mostly up to 45.8 µM. From the text:
PI: Beverly A. Mock Ph.D.
Laboratory of Cancer Biology and Genetics,
Center for Cancer Research, National Cancer Institute,
National Institute of Health, Bethesda, Maryland
Drug resistance and disease progression are common in multiple myeloma (MM) patients, underscoring the need for new therapeutic combinations. […] We hypothesized that effective combinations would reduce MYC expression and enhance p16 activity. […] These preclinical data identify potentially useful drug combinations for evaluation in drug-resistant MM and reveal potential mechanisms of combined drug sensitivity.
Described herein is the primary MIPE qHTS used to cherrypick compounds. Validated compounds were then further tested for potential synergistic activiy.
[1] Peat TJ, Gaikwad SM, Dubois W, Gyabaah-Kessie N, Zhang S, Gorjifard S, Phyo Z, Andres M, Hughitt VK, Simpson RM, Miller MA, Girvin AT, Taylor A, Williams D, D'Antonio N, Zhang Y, Rajagopalan A, Flietner E, Wilson K, Zhang X, Shinn P, Klumpp-Thomas C, McKnight C, Itkin Z, Chen L, Kazandijian D, Zhang J, Michalowski AM, Simmons JK, Keats J, Thomas CJ, Mock BA. Drug combinations identified by high-throughput screening promote cell cycle transition and upregulate Smad pathways in myeloma. […] Epub 2023 Jun 24. PMID: 37356470; PMCID: PMC10408729.
SEQUENCE No. (e.g., 1, 2, 3, etc.); […] (e.g., Cells, Incubation, Reagent, etc.); VALUE and DESCRIPTION.
1; Cells; 5 uL; white, solid bottom 1536-well Greiner assay plate.
2; Compounds; 23 nL; Kalypsis pin tool (Wako USA) equipped with a 1536-well pin head to transfer to the assay plates.
3; Incubation; 48 hours; 37C incubation.
4; Reagent;5uL; CellTiter Glo (Promega).
5; Detector; 425V; Luminescence; Viewlux PerkinElmer.
NOTES (numbers refer to Sequence numbers above)
1. The cell-based screening methods employed in this study were like those previously published. Briefly, the corresponding myeloma cell lines were screened in 1,536-well plates with 500 cells, 5-uL per well for inhibition of cell viability (assessed by measuring ATP levels with CellTiterGlo).
2. NCATS MIPE 4.0 library of approved and investigational drugs were added using the Kalypsis pin tool. Wells treated with DMSO only for 100% viability and media only wells for 0% viability were used as controls.
3. The assay plates were covered and incubated for 48 hours in a 37C, 5% CO2 incubator with controlled humidity.
4. After 48 hours, CellTilter-GloTM luminescent substrate mix (Promega) reagent was added to the assay plate and plates we incubated for 5 min at room temperature.
5. Signal was measured as median relative luminescence units on a ViewLux (PerkinElmer) multiplate reader.
[1] Heske CM, Davis MI, Baumgart JT, Wilson K, Gormally MV, Chen L, Zhang X, Ceribelli M, Duveau DY, Guha R, Ferrer M, Arnaldez FI, Ji J, Tran HL, Zhang Y, Mendoza A, Helman LJ, Thomas CJ. Matrix Screen Identifies Synergistic Combination of PARP Inhibitors and Nicotinamide Phosphoribosyltransferase (NAMPT) Inhibitors in Ewing Sarcoma. Clin Cancer Res. 2017 Dec 1;23(23):7301-7311. doi: 10.1158/1078-0432.CCR-17-1121. Epub 2017 Sep 12. PMID: 28899971; PMCID: PMC6636827.
(Cellular ATP, detected with luciferase, serves as a proxy for viable cell number.)
Take `N=C(N)c1ccc(OCCCCCOc2ccc(C(=N)N)cc2)cc1`: the Potency entry was “inactive”. On to `CC(C)NCC(O)c1ccc(NS(C)(=O)=O)cc1` (stereo not given), for which the Potency result was “inactive”. Regarding `COc1ccc(-c2ccc3cc(C(=O)O)ccc3c2)cc1C12CC3CC(CC(C3)C1)C2`, the Potency entry was “inactive”. Regarding `CC(=O)Oc1ccccc1C(=O)Nc1ncc([N+](=O)[O-])s1`, the Potency was 12.1 µM (active).

For the compound `CNC1CCCN(c2c(F)cc3c(=O)c(C(=O)O)cn(C4CC4)c3c2OC)C1` (stereo not given), the Potency was 0.0209 µM (active). As for `CC1CC2C3CCC4=CC(=O)C=C[C@]4(C)[C@@]3(F)[C@@H](O)C[C@]2(C)[C@@]1(O)C(=O)CO` (stereo not given in full), the Potency result was “inactive”.

Consider `Cc1noc(NS(=O)(=O)c2ccc(N)cc2)c1C`, for which the Potency entry is “inactive”. As to `CCCOc1ccc(C(=O)OCCN(CC)CC)cc1N`, the Potency result is “inactive”. With `CCc1cc(C(N)=S)ccn1` the entry was “inactive”; with `O=P(O)(O)C(O)(Cc1cccnc1)P(=O)(O)O`, “inactive”; with `O=S(=O)(O)CCS`, 16.6 µM (active).

For the compound `NS(=O)(=O)c1cc2c(cc1Cl)NC(C(Cl)Cl)NS2(=O)=O` (stereo not given), the Potency entry is “inactive”. On to `Oc1c(Cl)cc(Cl)c2cccnc12`, for which the Potency is 16.6 µM (active).

In the case of `CNC(=O)c1cc(Oc2ccc(NC(=O)Nc3ccc(Cl)c(C(F)(F)F)c3)cc2)ccn1`, the Potency was 3.32 µM (active). Regarding `CNCC[C@H](Oc1cccc2ccccc12)c1cccs1`, the Potency was 23.5 µM (active).

On to `S=P(N1CC1)(N1CC1)N1CC1`, for which the Potency is 0.469 µM (active). On to `NC(=O)c1cccnc1`, for which the Potency was 0.003 µM (active). On to `CC(=O)CC(c1ccccc1)c1c(O)c2ccccc2oc1=O` (stereo not given), for which the Potency entry was “inactive”.

Consider `CCn1cc(C(=O)O)c(=O)c2cc(F)c(N3CCN(C)CC3)cc21`, for which the Potency result is “inactive”. As for `CN(C)CCc1c[nH]c2ccc(C[C@H]3COC(=O)N3)cc12`, the Potency result was “inactive”.

Consider `N[C@@H](C(=O)N[C@@H]1C(=O)N2C(C(=O)O)=C(Cl)CS[C@H]12)c1ccccc1`, for which the Potency entry was “inactive”.

On to `O=c1oc2c(O)c(O)cc3c(=O)oc4c(O)c(O)cc1c4c23`, for which the Potency entry is “inactive”. With `CN1CCN(c2c(F)cc3c(=O)c(C(=O)O)cn4c3c2OCN4C)CC1`, the Potency result was “inactive”. With `CC(C)C1CCC(C(=O)N[C@H](Cc2ccccc2)C(=O)O)CC1` (stereo not given in full) the entry was “inactive”; with `C[C@@H](CN1CC(=O)NC(=O)C1)N1CC(=O)NC(=O)C1`, 3.72 µM (active).

On to `CCN(CC)CCn1c(=O)c(Cc2ccc(OC)cc2)nc2ccccc21`, for which the Potency was 10.5 µM (active). Turning to `CCCc1nc(C)c2c(=O)[nH]c(-c3cc(S(=O)(=O)N4CCN(CC)CC4)ccc3OCC)nn12`, the Potency is 4.69 µM (active). With `CN(Cc1cc(Br)cc(Br)c1N)C1CCCCC1` the entry was “inactive”; with `CCCc1cc(C(N)=S)ccn1`, “inactive”. As to `CC1=NN(c2ccccc2)C(=O)C1`, the Potency result is “inactive”.

With `CC(N)C12CC3CC(CC(C3)C1)C2` (stereo not given), the Potency entry is “inactive”. Consider `CC[C@H](NC(C)C)[C@H](O)c1ccc(O)c2[nH]c(=O)ccc12`, for which the Potency entry was “inactive”. In the case of `O=C(O)C1CCCN(CCC=C(c2ccccc2)c2ccccc2)C1` (stereo not given), the Potency entry is “inactive”.

In the case of `COc1cc(NCc2ccc3nc(N)nc(N)c3c2C)cc(OC)c1OC`, the Potency was 0.59 µM (active). With `Nc1nc(=S)c2[nH]cnc2[nH]1`, the Potency entry was “inactive”.

Consider `Nc1nc(F)nc2c1ncn2[C@@H]1O[C@H](CO)[C@@H](O)[C@@H]1O`, for which the Potency was 0.662 µM (active). `NCCCC(O)(P(=O)(O)O)P(=O)(O)O`: the Potency result is “inactive”. For the compound `CC[C@H](C)C(=O)O[C@H]1C[C@@H](C)C=C2C=C[C@H](C)[C@H](CC[C@@H]3C[C@@H](O)CC(=O)O3)[C@H]21`, the Potency entry was “inactive”. With `COc1ccc(C(=O)CC(=O)c2ccc(C(C)(C)C)cc2)cc1` the figure was 3.32 µM (active); with `CN(CCOc1ccc(CC2SC(=O)NC2=O)cc1)c1ccccn1` (stereo not given), “inactive”.
